Shown are actives, neighbours in structure and some others; about 19% of the full set was active somewhere.
ASM inhibitor – human S-ASM enzyme inhibition. P17405. placental ASM, HMU-PC fluorogenic substrate, 60 min. Potency, µM (titrated, usually from 57.5 µM), for the others: at the top dose activity change, negative = inhibition, actives largely listed as inhibitors. actives 0.006% (n = 340,000); further: potency means the concentration at half of the fitted maximal effect
Target sequence (P17405 47-631 limits assumed): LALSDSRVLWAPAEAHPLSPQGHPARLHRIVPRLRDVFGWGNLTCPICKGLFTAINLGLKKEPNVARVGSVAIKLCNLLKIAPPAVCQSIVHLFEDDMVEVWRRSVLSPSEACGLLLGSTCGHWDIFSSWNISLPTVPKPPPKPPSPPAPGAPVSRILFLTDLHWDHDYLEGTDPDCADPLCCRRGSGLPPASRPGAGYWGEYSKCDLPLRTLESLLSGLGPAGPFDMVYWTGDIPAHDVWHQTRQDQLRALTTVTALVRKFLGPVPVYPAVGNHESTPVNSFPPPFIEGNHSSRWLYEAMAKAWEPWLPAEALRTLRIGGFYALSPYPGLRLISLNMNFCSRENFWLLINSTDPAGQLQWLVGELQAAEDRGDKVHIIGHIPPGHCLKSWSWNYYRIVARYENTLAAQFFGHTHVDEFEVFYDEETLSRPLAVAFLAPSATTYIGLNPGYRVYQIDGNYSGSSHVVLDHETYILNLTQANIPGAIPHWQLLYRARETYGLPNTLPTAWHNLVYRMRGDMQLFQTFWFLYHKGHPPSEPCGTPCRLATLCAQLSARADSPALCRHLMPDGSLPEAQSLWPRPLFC
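HMU-PC0 cleavage (9 uM final) by human placental ASM, 60 min at 37 °C following 10 min compound exposure at RT; stopped at pH 10, fluorescence Ex 386/Em 447 nm.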
IL1B secr inh – blocks inflammasome-driven IL-1 beta release | activity change, % at 57.5 µM | actives 4.7% (n = 360,000) | AID 743279 | THP-1 LPS/ATP IL-1B secretion, AlphaLISA, 16 h; stronger effect = lower value; in the data active means activity change below about -50%; inconclusive means mostly about -30% to -49%; further: on the % scale 0 is the no-effect control and ±100 the full control effect
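THP-1 cells pretreated 1 hr with compounds (up to 57.5 uM final), then stimulated with LPS (250 ng/mL final) plus ATP (1.25 mM final); secreted IL-1B measured by AlphaLISA after 16 hr, decreased signal indicating inhibition.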
DT40 TDP1 CPT – DT40-hTDP1 cell growth loss with CPT | chicken DT40 Tdp1-/-;hTDP1 cells + 20 nM CPT, ATP luminescence, 48 h | AID 686979 | actives 12% (n = 420,000) | Potency, µM (highest dose often 46.2 µM), for the others: at the highest dose activity change, negative = growth inhibition, hits mostly inhibitors; further: potency means the concentration at half of the fitted maximal effect; on the % scale 0 is the no-effect control and ±100 the full control effect; nearly all actives have a fitted effect of over 55% in size
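Chicken DT40 Tdp1-/- cells complemented with human TDP1, 400 cells/well, exposed to compounds plus 20 nM camptothecin for at least 48 h at 37 C; viability read as ATP content by CellTiter-Glo luminescence.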
TGFb SMAD3 inh – inhibitors of TGF-b signaling; HepG2 CAGA-GFP TGF-b/SMAD3 reporter, GFP fluorescence, 18 h; TGF-beta stimulated, 500 pg/mL final; Potency, µM (highest dose often 46.1 µM), inactives show at the highest dose activity, negative = inhibition, actives largely listed as inhibitors; actives 1.2% (n = 410,000); AID 588855; further: potency means the concentration at half of the fitted maximal effect; on the % scale 0 is the no-effect control and ±100 the full control effect; nearly all actives have a fitted effect of over 65% in size
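HEPG2 CAGA-GFP reporter cells (1000/well, DMEM with 1% FBS) received compounds, then recombinant TGF-beta at 500 pg/mL final for 18 hours at 37 degrees C. Per-cell GFP summed per well was normalised to unstimulated and stimulated DMSO controls before curve fitting.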
HepG2 viability – counter-screen for TGF-b inhibitors: cytotoxicity in HepG2 cells; HepG2 CAGA-GFP viability, ATP luminescence, 18 h; Potency, µM (top dose mostly 46.1 µM), inactives show top-dose activity change, negative = cytotoxicity, hits mostly cytotoxic; actives 0.76% (n = 410,000); AID 588856; further: potency means the concentration at half of the fitted maximal effect
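HepG2 CAGA-GFP cells (1000/well, DMEM with 1% FBS) received compound, then TGF-beta at 500 pg/mL final, and were incubated 18 hours at 37 degrees C. Viability was read by CellTiter-Glo luminescence. Media-only wells were set as complete cell-killing and DMSO as no toxicity.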
DT40 TDP1 no CPT – qHTS for Inhibitors of human tyrosyl-DNA phosphodiesterase 1 (TDP1): qHTS in cells in absence of CPT; DT40 Tdp1-/- hTDP1 cells, no CPT, ATP luminescence, 48 h; Potency, µM (titrated, usually from 46.2 µM), for inactives: at the top dose activity change, negative = growth inhibition, most hits filed as inhibitors; actives 15% (n = 420,000); AID 686978, 2013; further: potency means the concentration at half of the fitted maximal effect; on the % scale 0 is the no-effect control and ±100 the full control effect; nearly all actives have a fitted effect of over 55% in size
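Cells were dispensed at 400 per well, compounds added by pin tool, plates incubated ≥48 hr at 37 °C, then CellTiter-Glo added for 30 min at room temperature before luminescence reading. Line: DT40 Tdp1-/- complemented with hTDP1; camptothecin omitted.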
The depositor's hits bear a star; ? = inconclusive; / = no result shown. Unless noted, the call rests on the fitted dose curve; in most records, active means well fitted curve in the direction sought with a large enough effect; inconclusive means small, poorly fitted or top-dose-only effect, or another doubt; inactive means no such curve, though single readings can be large; an effect the other way counts as inactive or inconclusive.

SMILES	ASM inhibitor	IL1B secr inh	DT40 TDP1 CPT	TGFb SMAD3 inh	HepG2 viability	DT40 TDP1 no CPT
C[C@@H]1CCC(=O)N(C[C@@H](C)CSc2ccc(Br)cc2)CC1	-2%	-19	?	?	-1%	18µM*
CCOc1ccc(C(=O)Nc2cc(C)ccn2)cc1	-2%	-9	7.3µM*	-19%	14µM*	23µM*
CN1CCN(c2ccccc2NC(=O)c2ccc(-c3ccccc3[N+](=O)[O-])o2)CC1	-1%	0	15µM*	-13%	-43%	16µM*
COc1ccc(/C=C/c2cnc3ccccc3n2)cc1OC	/	/	?	-4%	-35%	20µM*
COc1ccc(C(=O)Nc2ccc(S(=O)(=O)Nc3nccc(C)n3)cc2)cc1[N+](=O)[O-]	7%	14	3%	12%	-4%	6%
CN(Cc1ccco1)C(=O)c1cc(NC(=O)C2CCC2)c2c(c1)nc(-c1ccncc1)n2C	/	/	?	/	/	-18%
COc1ccccc1Cc1c(-c2cccc(Br)c2)nc2c(C)cc(Br)cn12	/	20	16µM*	?	-47%	23µM*
Cc1cccn2c(=S)[nH]nc12	0%	10	4%	?	8%	-3%
CN(Cc1ccco1)C(=O)Cn1cc(S(=O)(=O)N2CCCC2)c(S(=O)(=O)N2CCCC2)c1	2%	18	-6%	-7%	-12%	?
O=C1c2oc3ccccc3c(=O)c2C(c2cccs2)N1CCCN1CCOCC1 (stereo unspecified)	7%	6	18µM*	6%	-22%	-27%
CS(=O)(=O)N1CCC(C(=O)Nc2ccc(Cl)c(C(F)(F)F)c2)CC1	-6%	-11	?	-4%	-30%	23µM*
Cc1sc2nc(CN3CCCC3)nc(N3CCN(S(=O)(=O)c4cccs4)CC3)c2c1C	10%	?	?	1%	-31%	18µM*
O=C(Nc1nc2c(F)cccc2s1)C1CC1	6%	22	-6%	10%	-4%	-12%
Cc1nnc(NC(=O)c2cccc(S(=O)(=O)N3CCc4ccccc43)c2)s1	-15%	18	4%	0%	3%	-23%
Cc1ccc(NC(=O)COC(=O)c2ccccc2OCC(=O)Nc2ccc(Br)cc2)c(C)c1	/	/	?	7%	0%	?
COc1ccc(OC)c(NC(=O)c2cnn(-c3ccc(C)cc3)c2C2CCNCC2)c1	/	/	21µM*	-1%	-40%	26µM*
O=C(c1ccc(N2CCCC2)c([N+](=O)[O-])c1)N1CCc2ccccc2C1	-2%	?	16µM*	-21%	0%	29µM*
CC(=O)Nc1cc(-c2cccc(C(=O)N(C)C)c2)cn2c(-c3ccc(C(C)=O)cc3)cnc12	/	?	16µM*	6%	-1%	12µM*
COc1ccc(/C=C/C(=O)Nc2nc3n(n2)C(c2ccccc2)C=C(c2ccccc2)N3)cc1 (stereo unspecified)	/	/	7.3µM*	-5%	-14%	5.8µM*
COCCNS(=O)(=O)c1cc(-c2nn(C)c(=O)c3ccccc23)ccc1C	0%	24	4%	8%	-20%	?
Cc1csc(NC(=O)CSc2ccc(-c3ccccn3)nn2)n1	8%	192	?	-23%	41%	26µM*
O=C(CCN1CCN(CCO)CC1)Nc1ccccc1	7%	10	-6%	-7%	-31%	6%
O[C@@H]1COC(Nc2ccc(N=Nc3ccccc3)cc2)C[C@@H]1O (stereo partly specified)	?	?	-3%	-4%	1%	1%
COC(=O)c1ccc(-n2c(C)cc(C(=O)CCl)c2C)cc1	-2%	-99*	2.9µM*	20µM*	13µM*	2.6µM*
COc1ccccc1Nc1nc(Cl)nc(NC(C)(C)C)n1	1%	-22	6%	5%	3%	-28%
SMILES	ASM inhibitor	IL1B secr inh	DT40 TDP1 CPT	TGFb SMAD3 inh	HepG2 viability	DT40 TDP1 no CPT
CC(C)(C)NC(=O)Cc1ccc(Cl)c(Cl)c1	9%	-10	32%	9%	-3%	-10%
CCCN1C(=O)/C(=N\OCC(=O)NC23CC4CC(CC(C4)C2)C3)c2ccccc21	-13%	-4	16µM*	-2%	-11%	16µM*
CCC(=O)N(C1=C(NC(C)C)C(=O)c2ccccc2C1=O)C(C)C	-5%	60	21µM*	?	-35%	9.2µM*
COc1ccc(CC(N)c2csc(Nc3ccccn3)n2)cc1 (stereo unspecified)	/	-50*	23µM*	?	-63%	26µM*
Cc1ccc(C)c(N(CC(=O)NCc2ccccc2)C(=O)c2csnn2)c1	0%	2	-1%	15%	-7%	-8%
CSc1ccc(CCNC(=O)c2ccc(-c3nc(COc4ccccc4)c(C)o3)cc2)cc1	/	/	-10%	9%	6%	-17%
COCCN(C(=O)COC(=O)C1CCC(C(C)(C)C)CC1)c1c(N)n(Cc2ccccc2)c(=O)[nH]c1=O (stereo unspecified)	/	-6	?	-6%	-3%	?
CC(C)C[C@H](NC(=O)c1[nH]cnc1C(=O)Nc1ccccc1F)C(=O)OC(C)(C)C	/	-2	-89%	?	11µM*	23µM*
CCCCCCCCCCCCCCCCCCc1ccc(C(=O)/C=C/C(=O)O)cc1	/	/	1%	/	/	-16%
COc1nc(N)nc(NC(=O)c2cccs2)c1N=O	1%	-87*	2.1µM*	?	13µM*	2.3µM*
COc1cccc(CNC(=O)Cn2cc3c(n2)-c2c(oc(C(=O)N4CCCC4)c2C)CC3)c1OC	/	/	?	?	-33%	?
COc1cccc(C(=O)Nc2ccc3[nH]ncc3c2)c1	0%	-57*	-5%	-12%	-19%	-29%
CN(C)S(=O)(=O)Oc1cccc(C(=O)Nc2cccc(Cl)c2)c1	-9%	-56*	15µM*	-5%	-25%	18µM*
N#Cc1cccc(C(=O)C(=O)N2CCC(Cc3ccccc3)CC2)c1	/	11	?	/	/	?
CC(=O)OC1CC2C(C)(C)C(=O)[C@@H]3OC3[C@@]2(C)C2CC[C@]3(C)C(=CC(=O)OC3c3ccoc3)[C@]12C (stereo partly specified)	/	/	11%	/	/	-5%

High-throughput results as filed in PubChem.
